C diff growth: C. difficile growth inhibitors, primary screen, HTS; Clostridium difficile clinical isolate growth, OD600, 24 h; active compounds read low; growth activity, negative = inhibition, % at 16 µg/mL (by protocol); 86,000 tested, 0.25% active;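 active = mean growth activity at or below -80% and every replicate also at or below -80%; inconclusive = mean at or below -80% but some replicate above -80%; inactive = mean growth activity above -80%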
T cruzi growth-1: T. cruzi intracellular proliferation inhibitors, primary screen, cell-based, beta-gal Tulahuen parasites, NIH3T3 host, luminescence; 77,000 tested, 5.9% active; T. cruzi beta-gal in NIH3T3, GalScreen luminescence, 90 h; inhibition, % at 8.34 µM;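 active = mean inhibition above about 93%, with at least 55% of replicates each passing it, limit read from the data, passing the limit was not always enough; inconclusive = only one of those two conditions holds; inactive = neither condition holds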
T cruzi growth-2: T. cruzi intracellular proliferation inhibitors, confirmation, cell-based, NIH3T3 host, beta-gal parasite, luminescence, cherry-pick | shares compounds with T cruzi growth-1 | T. cruzi beta-gal in NIH3T3, GalScreen luminescence, 90 h | inhibition, % at 8.35 µM | 5,600 tested, 72% active | AID 651739, 2012;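 active = mean replicate inhibition above about 95% and at least 55% of replicates individually reaching it, limit read from the data; inconclusive = only one of the two criteria is met; inactive = neither criterion is met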
T cruzi growth-3: inhibitors of intracellular T. cruzi replication, confirmation, NIH3T3 host cells, beta-gal parasites, cherry-pick, set 2. shares compounds with T cruzi growth-1. 5,600 tested, 21% active. AID 651740, 2012. inhibition, % at 2.09 µM. T. cruzi beta-gal in NIH3T3, GalScreen luminescence, 90 h;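 active = mean inhibition above about 95%, with at least 55% of replicates also reaching it, limit read from the data; inconclusive = meets just one of the two conditions; inactive = meets neither condition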
NIH3T3 tox: cytotoxicity in mouse NIH/3T3 fibroblasts, confirmation, cytotoxicity control for T. cruzi proliferation inhibitor project, cell-based, cherry-pick, single point. NIH/3T3 viability, CellTiter-Glo ATP luminescence, 90 h. shares compounds with T cruzi growth-1. cytotoxicity (signal decrease), % at 8.35 µM. 5,600 tested, 14% active;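 active = mean signal decrease across replicates above about 35% based on untreated-well scatter, with enough replicates individually passing, limit read from the data; inconclusive = no rule stated though some were filed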
3T3 cytotox 2: NIH/3T3 fibroblast cytotoxicity, confirmation, cytotoxicity control, cell-based, cherry-pick, single point, set 2; shares compounds with T cruzi growth-1; NIH/3T3 viability, CellTiter-Glo ATP luminescence, 90 h; inhibition, % at 24.9 µM; 5,600 tested, 56% active; AID 651744, 2012;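 active = mean loss of cell viability signal at or above a set limit, and enough replicates individually reaching it; inconclusive = meets only the mean limit or only the replicate share; inactive = meets neither condition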
Hits are given with their value; n = inactive; u = inconclusive; x = no result given. Shown is part of a subset that was picked to be rich in hits.

SMILES	C diff growth	T cruzi growth-1	T cruzi growth-2	T cruzi growth-3	NIH3T3 tox	3T3 cytotox 2
C[C@@H]1CCCCO[C@@H](CN(C)C(=O)Nc2ccc3c(c2)OCO3)[C@@H](C)CN([C@H](C)CO)C(=O)c2cc(NC(=O)c3ccncc3)ccc2O1	n	n	x	x	x	x
OC[C@H]1[C@H](c2ccc(C#Cc3ccccc3)cc2)[C@@H]2CN(Cc3cncnc3)CCCCN12	n	104	107	n	44	105
COc1ccc(CN(C)C[C@@H]2OCCCC[C@H](C)Oc3ccc(NC(=O)C4CCCCC4)cc3C(=O)N([C@@H](C)CO)C[C@@H]2C)cc1	x	n	x	x	x	x
COc1ccccc1C#Cc1ccc2c(c1)[C@@H]1[C@@H](CCN1C(=O)c1ccccc1)[C@H](CO)N2	n	x	x	x	x	x
Cc1ccccc1-c1ccc([C@H]2[C@H]3CN(C(=O)Nc4ccc(F)cc4)CCCCN3[C@H]2CO)cc1	n	101	111	n	n	76
C[C@H]1CN([C@@H](C)CO)S(=O)(=O)c2ccc(-c3ccccc3)cc2O[C@H]1CN(C)Cc1cccc(F)c1	n	118.6	n	101.8	n	107.0
O=C(Nc1ccccc1F)N1CCCCN2[C@H](CO)[C@@H](c3ccc(/C=C/c4ccccc4)cc3)[C@H]2C1	n	104	97	n	59	105
Cc1noc(C)c1NC(=O)Nc1ccc2c(c1)C(=O)N([C@H](C)CO)C[C@H](C)[C@H](CN(C)Cc1ccncc1)OCCCC[C@H](C)O2	n	n	x	x	x	x
C[C@@H]1CN([C@@H](C)CO)C(=O)c2cccc(NC(=O)NC3CCCCC3)c2O[C@H]1CN(C)Cc1ccc(Cl)c(Cl)c1	n	u	107	n	n	70
CC(C)C#Cc1cnc2c(c1)C(=O)N([C@H](C)CO)C[C@@H](C)[C@@H](CN(C)C(=O)c1cnccn1)O2	n	n	x	x	x	x
C[C@@H]1CCCCO[C@H](CN(C)C(=O)Nc2ccc3c(c2)OCO3)[C@H](C)CN([C@H](C)CO)C(=O)c2cc(NC(=O)Nc3ccccc3)ccc2O1	n	108	111	n	n	n
O=C(C[C@@H]1CC[C@@H]2[C@H](COC[C@H](O)CN2S(=O)(=O)c2ccc(F)cc2)O1)N[C@H]1CCN(Cc2ccccc2)C1	n	n	x	x	x	x
CO[C@@H]1CN(C)C(=O)c2ccc(NC(=O)c3ccccc3F)cc2OC[C@@H](C)N(C(=O)c2ccccc2F)C[C@@H]1C	x	n	x	x	x	x
COc1ccc(S(=O)(=O)N(C)C[C@@H]2Oc3cc(C4=CCCC4)ccc3S(=O)(=O)N([C@@H](C)CO)C[C@H]2C)cc1	n	n	x	x	x	x
COc1ccc(NC(=O)Nc2ccc3c(c2)C(=O)N([C@H](C)CO)C[C@H](C)[C@H](CN(C)C(=O)Nc2ccc4c(c2)OCO4)OCCCC[C@H](C)O3)cc1	n	u	111	n	n	n
O=S(=O)(c1cccs1)N1CCCCN2[C@H](CO)[C@@H](c3ccc(Br)cc3)[C@H]2C1	n	n	x	x	x	x
CN(C)CCCNC(=O)C[C@H]1CC[C@@H]2[C@H](COC[C@H](O)CN2Cc2cccc(F)c2)O1	n	n	x	x	x	x
Cc1ccc(S(=O)(=O)N(C)C[C@@H]2OCCCC[C@H](C)Oc3ccc(NC(=O)Nc4ccccc4)cc3C(=O)N([C@H](C)CO)C[C@@H]2C)cc1	n	106	106	n	n	n
CO[C@@H](CN(C)C(=O)Nc1ccc(C(F)(F)F)cc1)[C@H](C)CN(Cc1ccccc1Cl)[C@H](C)CO	x	n	x	x	x	x
C[C@H]1CN([C@@H](C)CO)C(=O)c2cc(NC(=O)NC3CCCCC3)ccc2O[C@@H]1CN(C)Cc1ccccc1	n	n	x	x	x	x
C[C@@H]1CN([C@H](C)CO)C(=O)c2cc(NC(=O)CCCCCC(=O)Nc3ccccc3N)ccc2O[C@H]1CN(C)S(=O)(=O)c1ccc(F)cc1	n	x	x	x	x	x
Cc1ccc(S(=O)(=O)Nc2ccc3c(c2)CC(=O)N([C@H](C)CO)C[C@@H](C)[C@@H](CN(C)Cc2ccc4c(c2)OCO4)O3)cc1	n	n	x	x	x	x
CCCC#Cc1ccc([C@H]2[C@@H](C#N)N(C(=O)C3CCOCC3)[C@H]2CO)cc1	n	n	x	x	x	x
CN1CCCCN2[C@@H](CO)[C@@H](c3ccc(C#Cc4ccccc4F)cc3)[C@@H]2C1	n	n	x	x	x	x
